Screening data as filed in PubChem BioAssay.
Shown are actives, neighbours in structure and some others; about 3.4% of the full set was active somewhere.
MEKK2 mut-MEK5 = signal of MEK5 binding to mutant human MEKK2 PB1 domain; bead flow cytometry, Alexa488-MEK5 binding to MEKK2 mutant; percent response, % at 10 µM; 0.35% of 290,000 active; in the data active = percent response above about 24%, passing the limit was not always enough
MEKK2wt PB1 HTS = raises or lowers MEK5 binding to wildtype human MEKK2 PB1 domain; bead flow cytometry, Alexa488-MEK5 binding to MEKK2 WT; actives lie on both sides; Q9Y2U5; 1.1% of 290,000 active; binding response (% of control), % at 10 µM; AID 1531; in the data active = binding response below about 67% or above about 130%
NTR1 ag = activates human neurotensin receptor 1. P30989. NTR1-U2OS beta-arrestin-GFP spot imaging, agonist mode. activation, % at 20 µM. 0.17% of 330,000 active. AID 493036;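 active = activation at or above 40% of the spot to cytoplasm intensity ratio, with at least 20 cells analyzed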
MEKK3 PB1 HTS = raises or lowers MEK5 binding to the human MEKK3 PB1 domain; Q99759; bead-based flow cytometry, Alexa488-MEK5 binding to MEKK3; actives lie on both sides; 0 = blocked by unlabeled MEK5, 100 = vehicle; binding response (% of control), % at 10 µM; 1.4% of 290,000 active;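 active = binding response more than 3 SD above or below the average of its plate-row segment, actives on both sides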;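 also: Alexa488 bead fluorescence after subtracting the streptavidin-only scavenger bead signal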
Target sequence (Q99759 whole entry, looked up, the tested form may be a part): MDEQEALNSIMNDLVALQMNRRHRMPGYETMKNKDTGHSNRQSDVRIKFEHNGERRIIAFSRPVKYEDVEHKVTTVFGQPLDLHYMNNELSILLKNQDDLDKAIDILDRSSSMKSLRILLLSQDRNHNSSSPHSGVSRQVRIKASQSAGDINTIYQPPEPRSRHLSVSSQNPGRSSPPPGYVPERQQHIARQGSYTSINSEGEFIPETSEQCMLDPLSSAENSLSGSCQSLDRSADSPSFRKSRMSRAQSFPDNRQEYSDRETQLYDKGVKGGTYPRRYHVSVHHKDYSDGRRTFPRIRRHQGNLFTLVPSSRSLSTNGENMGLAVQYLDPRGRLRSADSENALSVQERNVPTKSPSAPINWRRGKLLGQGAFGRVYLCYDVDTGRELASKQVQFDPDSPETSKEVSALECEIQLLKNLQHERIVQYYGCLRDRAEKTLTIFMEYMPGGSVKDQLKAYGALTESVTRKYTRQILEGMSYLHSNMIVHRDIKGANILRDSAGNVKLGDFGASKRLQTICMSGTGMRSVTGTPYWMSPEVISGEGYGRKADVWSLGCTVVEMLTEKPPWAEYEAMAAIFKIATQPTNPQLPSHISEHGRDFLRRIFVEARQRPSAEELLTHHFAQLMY
TMEM16A inh = inhibitors of mouse TMEM16A calcium-activated chloride channel. Q8BHY3. HEK293 TMEM16A/YFP iodide influx fluorescence, ionomycin. normalized B-score (activity score, 25-100; higher = stronger inhibition) at 10 µM. 1.2% of 310,000 active. AID 588511;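 active = ratio plate-corrected score three or more library SD toward inhibition, starting fluorescence score within five deviations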;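 also: score derived from kinetic fluorescence span divided by baseline fluorescence per well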
ANO1 activ = activates or potentiates the mouse TMEM16A chloride channel; Q8BHY3; HEK293 TMEM16A/YFP-H148Q/I152L, iodide quench fluorescence; stronger effect = lower value; B-score at 10 µM; 0.3% of 340,000 active;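 active = fluorescence-ratio B-score plate-corrected deviation score at least 3 library SD below zero, with starting fluorescence score within 5 deviations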;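 also: channel opened by trigger with iodide after compound preincubation; score built on the fluorescence ratio of max minus min over baseline; more negative score means more quench and so TMEM16A activation or potentiation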
TMEM16A reconf = reconfirmed blocker of mouse TMEM16A calcium-activated chloride channel; shares compounds with TMEM16A inh; HEK293 TMEM16A/YFP-H148Q, iodide quench fluorescence; ionomycin added to raise cell calcium; inhibition, % at 10 µM; 39% of 2,300 active;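 active = mean duplicate percent inhibition, scaled so buffer wells are 0 and the reference blocker 100, over three buffer SD above buffer mean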
HEK293 Ca mobil = calcium mobilization counter-screen hit for TMEM16A inhibitor series. calcium response (% of ionomycin), % at 10 µM. 2% of 2,300 active. AID 652231. TMEM16A/YFP HEK293, Fluo4 calcium mobilization. shares compounds with TMEM16A inh;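 active = duplicate-averaged calcium signal over 20% of the ionomycin maximum, relative to buffer baseline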;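 also: each well's signal is peak minus trough fluorescence divided by its pre-addition baseline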
Parental YFP cnt = counter-screen for TMEM16A inhibitors: effect in parental YFP-HEK293 cells. shares compounds with TMEM16A inh. iodide YFP quench, ionomycin. YFP ratio F(max-min)/F0 at 10 µM. 2,300 tested, under 10 active. AID 652233;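 active = yellow fluorescent protein signal ratio exceeding the buffer control mean by over 5 SD of those controls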;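 also: ratio is mean of duplicate wells from kinetic YFP trace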
ClC-1 rat inh = selectivity of TMEM16A inhibitors: inhibition of rat ClC-1 chloride channel | shares compounds with TMEM16A inh | CHO ClC-1-YFP, iodide influx fluorescence quench; iodide control reads 0, buffer control 100 | 2,300 tested, under 10 active | ratio percent, % at 10 µM;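 active = duplicate-mean ratio percent above the mean of iodide-only control wells, which defines zero, plus 5 of their SD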;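 also: higher percent means stronger block of ClC-1 iodide influx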
Hits are given with their value; n = inactive; x = no result given.

SMILES | MEKK2 mut-MEK5 | MEKK2wt PB1 HTS | NTR1 ag | MEKK3 PB1 HTS | TMEM16A inh | ANO1 activ | TMEM16A reconf | HEK293 Ca mobil | Parental YFP cnt | ClC-1 rat inh
Cc1ccc(C)c(NC(=O)CSc2nnc(-c3ccccc3)o2)c1 | n | n | n | n | 100 | n | n | n | n | n
COc1ccc(OCC(=O)N/N=c2\oc3c(OC)cccc3cc2C(N)=O)cc1 | n | n | n | n | n | n | x | x | x | x
COc1ccc2cc(C(=O)NCCO)sc(=O)c2c1OC | n | n | n | n | 25 | n | n | n | n | n
CC1Sc2ccc(S(=O)(=O)N3CCC(C(=O)Nc4ccc(Cl)cc4)CC3)cc2NC1=O (stereo unspecified) | n | n | n | n | 25 | n | 32% | n | n | n
CCCOc1ccc(-c2nnn(CC(=O)c3ccc4c(c3)OCCO4)n2)cc1 | n | n | n | n | 100 | n | 17% | n | n | n
C=CCn1c(C)cc(C(=O)CSc2nc3ccccc3[nH]2)c1C | n | n | n | n | 25 | n | 43% | n | n | n
CC1CN(S(=O)(=O)c2ccc(C(=O)Nc3nc(-c4cc5ccccc5o4)cs3)cc2)CC(C)O1 (stereo unspecified) | n | n | n | n | 25 | n | n | n | n | n
CCOc1ccc(NS(=O)(=O)c2ccc(NC(=S)NC(=O)CC(C)C)cc2)cc1 | n | n | n | n | 100 | n | 38% | n | n | n
CCOC(=O)c1cc(-c2ccccc2)sc1NC(=O)CSc1nnc(N)s1 | n | n | n | n | n | n | x | x | x | x
O=C(CCc1ccccc1)N1CCN(Cc2ccc(F)cc2Cl)CC1 | n | n | n | n | n | n | x | x | x | x
O=C(OCc1csc(-c2ccccc2)n1)c1ccc(O)cc1 | n | n | n | n | 100 | n | n | n | n | n
Cc1cc(C)c(C#N)c(SCC(=O)Nc2c(C)n(C)n(-c3ccccc3)c2=O)n1 | x | x | n | x | x | n | x | x | x | x
CCOC(=O)CN1N=C(c2ccc(Cl)s2)CSC1=O | n | n | n | n | n | n | x | x | x | x
COc1ccc(C(=O)C2=NN(C(C)=O)CC2c2ccco2)cc1 (stereo unspecified) | n | n | n | n | n | n | x | x | x | x
CCc1ccc(NC(=O)c2cnc(N3CCN(c4ccccn4)CC3)c3ccccc23)cc1 | n | n | n | n | n | n | n | n | n | n
CCOc1ccc(C(=O)NCC(=O)NCCCn2nc(C)cc2C)cc1OCC | n | n | n | n | n | n | x | x | x | x
CCCSc1nc(C)cc(C)c1S(=O)(=O)c1ccccc1C | x | x | n | x | 100 | n | n | n | n | n
CCCCN(Cc1ccccc1)S(=O)(=O)c1cc(Br)cc2c1N(C(C)=O)C(C)C2 (stereo unspecified) | n | n | n | n | 25 | n | n | n | n | n
O=C(O)c1ccc(-n2c(-c3cc(-c4ccco4)[nH]n3)n[nH]c2=S)cc1 | n | n | n | n | n | n | x | x | x | x
Cc1occc1C(=O)NNC(=O)NC12CC3CC(CC(C3)C1)C2 | x | x | n | x | n | n | x | x | x | x
COc1ccc(C(=O)Nc2nc(-c3cccs3)cs2)cc1 | n | n | n | n | 100 | n | 24% | n | n | n
O=C(Nc1nc(-c2nc3ccccc3s2)cs1)c1ccc(S(=O)(=O)N2CCOCC2)cc1 | x | x | n | x | 100 | n | 33% | n | n | n
Cc1ccccc1-c1nc(-c2ccc(NC(=O)c3cccs3)cc2)no1 | n | n | n | n | n | n | n | n | n | n
COc1cc(/C=N/NC(=O)c2ccc(CSc3nncn3C)cc2)ccc1OCC(=O)N1CC(C)OC(C)C1 (stereo unspecified) | n | n | n | n | n | n | x | x | x | x
CCc1cc(C(=O)N2CCCC(N3CCN(c4cccc(C(F)(F)F)c4)CC3)C2)n(C)n1 (stereo unspecified) | n | n | n | n | n | n | x | x | x | x
SMILES | MEKK2 mut-MEK5 | MEKK2wt PB1 HTS | NTR1 ag | MEKK3 PB1 HTS | TMEM16A inh | ANO1 activ | TMEM16A reconf | HEK293 Ca mobil | Parental YFP cnt | ClC-1 rat inh
O=C(COc1ccc2ccccc2c1)Nc1ccc(Cc2ccncc2)cc1 | n | n | n | n | n | n | x | x | x | x
CCSC(=S)c1c(C)[nH]n(-c2ccccc2)c1=O | n | n | n | n | 100 | n | 29% | n | n | n
CCN1CCN(Cc2ccc(NC(=O)c3ccc(C)c(NC(=O)c4ccno4)c3)cc2C(F)(F)F)CC1 | n | n | n | n | n | n | x | x | x | x
CCc1nc2sc3ccccc3c(=O)c2c(=O)n1CCOC | n | n | n | n | 25 | n | n | n | n | n
O=C(CN(C1CCCCC1)S(=O)(=O)c1ccc(F)cc1)NCC1CCCO1 (stereo unspecified) | x | x | x | x | x | n | x | x | x | x
O=C(O)/C=C1\NC(=O)c2ccccc21 | n | n | n | n | n | n | x | x | x | x
CCCCN(CCCC)CCNC(=O)CNC(=O)c1cccs1 | n | n | n | n | 100 | n | n | n | n | n
COCCCNC(=O)CCS(=O)(=O)Cc1ccc(C)cc1 | n | n | n | n | n | n | x | x | x | x
CN1CCN(CCCNC(=O)Nc2ccc([N+](=O)[O-])cc2)CC1 | n | n | n | n | n | n | x | x | x | x
CC1CCC(NC(=O)CCNS(=O)(=O)c2ccc3c(c2)CCC(=O)N3)CC1 (stereo unspecified) | n | n | n | n | n | n | x | x | x | x
O=C(Cc1cccc2ccccc12)N/N=C/c1ccncc1 | n | n | n | n | n | n | x | x | x | x
CCCCCSc1nnc(-c2cc(Br)ccc2N)c(=O)[nH]1 | n | n | n | n | 25 | n | n | n | n | n
CCOc1ccc(N(CC(=O)NCCc2ccccc2)C(=O)c2csnn2)cc1 | n | n | n | n | n | n | x | x | x | x
O=C(/C=C/c1cccc([N+](=O)[O-])c1)NCCSCc1ccccc1Cl | n | n | n | n | n | n | x | x | x | x
O=C(Nc1cccnc1)c1ccc(CN2CCc3ccccc3C2)cc1 | n | n | n | n | 25 | n | 22% | n | n | n
COCc1c(C(=O)OCC(=O)c2c(N)n(CC(C)C)c(=O)n(C)c2=O)oc2ccccc12 | n | n | n | n | 25 | n | n | n | n | n
Cc1nc(-c2c(-c3ccc(O)cc3O)noc2C(F)(F)F)cs1 | n | n | n | n | 100 | n | n | n | n | n
COc1cc(OC)c2c(-c3ccccc3)cc(=O)oc2c1C(CC(=O)N1CCOCC1)c1ccc(N(C)C)cc1 (stereo unspecified) | n | n | n | n | n | n | x | x | x | x
O=C(Oc1cccc(Nc2ncnc3ccccc23)c1)c1ccccc1Cl | n | n | n | n | 100 | n | 18.0% | n | n | n
